The values below come from PubChem BioAssay AID493192 (National Center for Advancing Translational Sciences (NCATS), 2011).

A short description of this assay: qHTS Assay for Identifying a Potential Treatment of Ataxia-Telangiectasia: Hit Validation.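 Also: phospho-KAP1 level by AlphaLISA as a proxy for ATM-like kinase activity.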 The essentials:
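hTERT-immortalized A-T patient fibroblasts (F2112) were dosed at up to 76.7 uM final for 60 min at 37C. After a further 30 min incubation, cells were lysed, and phospho-KAP1 was detected by AlphaLISA after 6 hr at 25C.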
A general note: Quantitative high-throughput screening tests each substance at several concentrations.

Molecules are shown by their SMILES. Inconclusive results are not listed. A call without a number means that no potency is given here. The source made the active and inactive calls. Calls follow the shape of the dose curve; as a rule, active = well fitted activation curve with a large enough effect; inconclusive = small, poorly fitted or top-dose-only effect; inactive = no such curve, though single readings can be large or run the other way.
Potency is read from the fitted curve at half-maximal effect.

Take `N#Cc1c2c(c(-n3cnc4ccccc43)n3c1nc1ccccc13)CCC2`: the Potency entry is “inactive”. In the case of `CN(C)Cc1ccc(F)cc1Sc1cc(Cl)ccc1Cl` it was “inactive”.

Turning to `CC1CC(C)CN(C(=O)COC(=O)c2c[nH]c3ccccc23)C1` (stereo unspecified), the Potency result was “inactive”. In the case of `COc1ccc(C2NC(=S)NC3=C2N2CCC3CC2)cc1` (stereo unspecified) it was 0.823 µM (active). In the case of `CC1=NN(C(C#N)c2ccc([N+](=O)[O-])cc2)C(C)(C)C1` (stereo unspecified) it was “inactive”. For `COc1cccc(CN(C)CC(=O)NCc2ccc(F)cc2)c1OC`, the Potency result is “inactive”. Under `COc1ccccc1NC(=O)C1CCCN(S(=O)(=O)c2ccc(-n3cnnn3)cc2)C1` (stereo unspecified) stands “inactive”.

On to `c1ccc(CSc2nnc(-c3ccco3)n2Cc2ccco2)cc1`, for which the Potency result is “inactive”.

On to `COc1ccccc1N1CCN(C(=O)c2cc(=O)c3c(C)cc(C)cc3o2)CC1`, for which the Potency entry was “inactive”. In the case of `CCCCn1c2c(c(=N)c3ccccc31)CCC2` it was “inactive”. In the case of `CC(CCc1ccccc1)NC(=O)COC(=O)c1ccc(F)cc1` (stereo unspecified) it was “inactive”.

`Cc1nc(SCC(=O)Nc2cc(C(N)=O)cc(C(N)=O)c2)c2c(C)c(C)sc2n1`: the Potency entry was “inactive”.

For `COc1ccc(CNC(=O)COc2cccnc2[N+](=O)[O-])cc1OC`, the Potency result was “inactive”. Under `COc1ccc(CCNC2=NCCS2)cc1OC` stands “inactive”. In the case of `COc1cc(/C=N/NC(=O)c2c(C)nc3ccc(Cl)cn23)cc(OC)c1OC` it was “inactive”; in that of `COc1cc(/C=C2\SC(=S)N(C(C(=O)O)c3ccccc3)C2=O)ccc1O` (stereo unspecified), “inactive”. Take `Cc1nc(Nc2ccc(Cl)cc2)c2oc3ccccc3c2n1`: the Potency entry was “inactive”.

On to `S=c1[nH]nc(Cn2c(-c3ccccn3)nc3ccccc32)n1-c1ccc2c(c1)OCCO2`, for which the Potency entry was “inactive”.

With `COc1ccccc1C1CCN(C(=O)c2ccc(Cl)cc2)CC1`, the Potency entry was “inactive”. Under `O=C(O)CCCN1C(=O)/C(=C/C=C/c2ccco2)SC1=S` stands “inactive”; under `CCC(Oc1ccccc1)C(=O)N(C)CC(=O)N(CC(C)C)c1c(N)n(CC(C)C)c(=O)[nH]c1=O` (stereo unspecified), “inactive”; under `O=C(Nc1ccc(N2CCCC2)cc1)c1ccc(Cl)cc1Cl`, “inactive”. On to `COc1ccc(-c2cc(C(F)(F)F)c(C#N)c(SCC(=O)O)n2)cc1OC`, for which the Potency entry is “inactive”.

For `CCN(CC)S(=O)(=O)c1ccc(Cl)c(NC(=O)CCCCl)c1`, the Potency entry is “inactive”. In the case of `CNC(=S)N(CCO)Cc1cc2cc3c(cc2[nH]c1=O)OCCO3` it was “inactive”; in that of `COc1ccc(N(CCC#N)C(=O)/C(C#N)=C\c2cccs2)cc1`, “inactive”.

Turning to `Cc1ccnc(NC(=O)c2ccccc2NC(=O)c2ccccc2)c1`, the Potency entry was “inactive”. In the case of `CC(C)NC(=O)c1ccc(COc2ccc(C(C)(C)C)cc2)o1` it was “inactive”; in that of `CCS(=O)(=O)N1Cc2ccccc2CC1C(=O)Nc1cccc(OC)c1` (stereo unspecified), “inactive”; in that of `CCOC(=O)c1ccc(-n2c(C)nc3ccc(Br)cc3c2=O)cc1`, “inactive”. Consider `CCn1c(SCc2cccc(F)c2)nnc1-c1ccncc1`, for which the Potency entry was “inactive”. Under `COc1ccccc1C(=O)NC(=O)Nc1cccc(Cl)c1` stands “inactive”. In the case of `OC(COC(c1ccc(F)cc1)c1ccc(F)cc1)CN1CCCC1` (stereo unspecified) it was “inactive”; in that of `C/C(CCC1CC(C)OC1=O)=N\NC(N)=S` (stereo unspecified), “inactive”. Under `Cn1cnc([N+](=O)[O-])c1SCCO` stands “inactive”; under `COc1ccc2nc(NCCCNC(=O)c3cc(OC)c(OC)c(OC)c3)c(C#N)cc2c1`, “inactive”.

For the compound `CCC(=O)NC1=C(Cl)C(=O)C(NC(=O)CC)=C(Cl)C1=O`, the Potency result is “inactive”.

Regarding `COc1ccc2c(c1)c(N=NC(N)=S)c(O)n2CC(=O)c1ccccc1`, the Potency entry is “inactive”. Under `Cc1nn(CC(=O)N(C)Cc2ccc(F)cc2)c(C)c1[N+](=O)[O-]` stands “inactive”; under `CCOC(=O)c1cccc(N2C(=O)C3C4C=CC(CC4)C3C2=O)c1` (stereo unspecified), “inactive”; under `CCOc1ccc(NC2=NCC(=O)N2Cc2cccs2)cc1`, “inactive”. Take `O=C(C[n+]1cccc2ccccc21)c1ccc(NC(=O)c2ccccc2)cc1`: the Potency result is “inactive”.

On to `CC(C)CNS(=O)(=O)c1cc(C(=O)O)c(Cl)cc1Cl`, for which the Potency entry was “inactive”.

As for `COC(=O)N/N=C/c1ccccc1OCCOc1ccc(OC)cc1`, the Potency entry was “inactive”. Under `O=C1NC(=Nc2ccccc2)CS1` stands “inactive”; under `Cc1ccc(NC(=O)Nc2cccnc2)cc1NC(=O)Nc1cccnc1`, “inactive”; under `CC1C(c2ccccc2)N(C)C(c2ccccc2)CC1(O)c1ccccc1` (stereo unspecified), 13 µM (active). Under `O=C(CSc1ccccn1)N/N=C/C=C/c1ccccc1` stands “inactive”; under `CNC(=S)N(CCc1c(C)[nH]c2ccc(Cl)cc12)Cc1cccnc1`, “inactive”. In the case of `O=c1c2cc(Br)ccc2nc(-c2ccccc2)n1O` it was “inactive”. On to `CN1C[C@@H]2C(c3ccccc3)C3(c4ccccc4)CC2(C3)[C@H]1c1ccccc1` (stereo partly specified), for which the Potency was 18.4 µM (active).
